The list is not random: actives were taken first. Their share in the collection is about 6.1%.
D1 potentiator: potentiators of human D1 dopamine receptor | potentiation, % at 10 µM | HEK293 TREx D1 cells, calcium flux, dopamine EC20 potentiation | AID 504651 | 360,000 tested, 0.036% active | P21728; in the data active means potentiation above about 30%
DRD3 antagonist: antagonists of human D3 dopamine receptor; 360,000 tested, 2.5% active; max response, negative = inhibition, %; D3R cells, DiscoveRx beta-arrestin luminescence, antagonist mode; stronger effect = lower value; in the data active means max response below about -50%; inconclusive means no clear call, values can overlap the other calls
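Cells expressing the human receptor were seeded at 1500 cells/well, incubated overnight at 37 degrees C in 5% CO2, then exposed to library compounds with dopamine controls for 90 minutes at 37 degrees C before luminescent detection.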
D1 antag: blocks dopamine activation of the human D1 receptor. P21728. HEK293 TREx D1 cells, calcium flux, dopamine EC80; stronger effect = lower value. AID 504652. 360,000 tested, 3.2% active. activity change, negative = inhibition, % at 10 µM; in the data active means activity change below about -30%
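HEK293 T-REx cells expressing inducible, force-coupled D1 receptor; no-wash Ca dye, 30–90 min RT. Cmpd → 180 s read at 1 Hz → EC80 DA → 180 s read.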
D1 ag: human D1 receptor agonism; activation, % at 2 µM; P21728; AID 504660; 360,000 tested, 1% active; HEK293 T-REx D1 cells, calcium flux, agonist mode; in the data active means activation above about 30%
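Agonism was scored from calcium flux recorded over 180 s (1 read/s) after pintool compound addition, following a 10-cycle baseline. Cells were inducible force-coupled HEK293 TREx D1, plated overnight at 30 C and loaded with no-wash calcium dye.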
DRD3 agonist: D3 dopamine receptor (human) agonism. 410,000 tested, 0.58% active. D3R DiscoveRx beta-arrestin cells, luminescence, 90 min. AID 652048. max activation, %; in the data active means max activation above about 30%
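Cells at 1500/well, incubated overnight, then treated with pinned compounds (dopamine as control) for 90 min at 37 degrees C. DiscoveRx reagent added for 30 - 60 minutes at room temperature; luminescence read.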
ERG-DNA inh: blocks human ERG Ets domain binding to DNA; Potency, µM (doses to about 76.9 µM), usual class: inhibitors; P11308; fluorescence polarization, His-ERG Ets domain / labelled DNA; 370,000 tested, 0.028% active; AID 624246; active means well fitted inhibition curve with a large enough effect in the polarisation, with a control signal flat; inconclusive means small, poorly fitted or top-dose-only effect, or effect the other way, or a change in a side signal; inactive means no such curve, though single readings can be large or run the other way; the % refers to the polarisation;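 further: polarization taken with two DNA probes labelled with fluorescein and Texas red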
Target sequence (P11308 whole entry, looked up, the tested form may be a part): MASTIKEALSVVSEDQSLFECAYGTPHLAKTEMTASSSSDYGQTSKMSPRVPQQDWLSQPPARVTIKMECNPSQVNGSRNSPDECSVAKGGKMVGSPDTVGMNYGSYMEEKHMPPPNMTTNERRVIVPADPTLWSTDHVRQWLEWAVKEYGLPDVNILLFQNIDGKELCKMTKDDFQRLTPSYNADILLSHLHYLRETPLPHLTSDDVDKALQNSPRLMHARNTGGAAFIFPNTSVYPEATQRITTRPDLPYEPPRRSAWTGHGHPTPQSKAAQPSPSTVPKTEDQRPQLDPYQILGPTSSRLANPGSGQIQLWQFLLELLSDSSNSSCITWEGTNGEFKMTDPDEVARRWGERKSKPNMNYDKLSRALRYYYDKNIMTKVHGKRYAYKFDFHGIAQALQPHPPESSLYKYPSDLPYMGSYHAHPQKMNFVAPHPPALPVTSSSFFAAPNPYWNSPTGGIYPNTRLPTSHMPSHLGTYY
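His-tagged ERG Ets domain (1 uM in the protein solution; 300mM KCl, 50mM Tris-HCl, 1mM EDTA, 1mM DTT, pH 7.5) received compound, then a probe mix of 5 nM fluorescein-DNA and 100nM Texas-615-DNA. Fluorescence polarization was read for both dyes.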
Large screens that a line does not name were inactive; ! = not confirmed by another sample.

CC(/C=C/c1ccc2c(c1)OCO2)=N\NC(=O)COc1ccccc1C	none
CC1=CC(C)(C)N(C(=O)CCl)c2ccccc21	none
CN(CCc1ccccn1)Cc1ccc(Cl)cc1Cl	DRD3 antagonist -69.9 (no result: D1 potentiator, D1 antag, D1 ag)
COC(=O)[C@H]1CCCN1C(=O)Nc1cccc(Oc2c(F)c(F)c(F)c(F)c2F)c1	D1 antag -31
CC(=NNC(=S)N1CC2CCC(CC2)C1)c1cccc(C)n1	DRD3 antagonist -72.7 (no result: D1 potentiator, D1 antag, D1 ag, ERG-DNA inh)
O=C(c1c[nH]c2ccccc12)C(O)C(c1ccccc1)N1CCOCC1 (stereo not drawn)	none
CCOC(=O)c1ccc(COC(=O)CNS(=O)(=O)c2ccccc2)cc1	D1 antag -33
CC1CN(CCCCOc2cccc(Oc3ccccc3)c2)CC(C)O1 (stereo not drawn)	DRD3 antagonist inconclusive
CCCNC(=O)C1CCN(S(=O)(=O)c2ccc3c(c2)OCCO3)CC1	none
CCOC(=O)C1CCCN(C(=O)Cn2cnc3c2c(=O)n(C)c(=O)n3C)C1 (stereo not drawn)	DRD3 agonist 32
Cc1ccc(NC(=O)C(=O)NCCc2c[nH]c3ccccc23)c(C)c1	D1 ag 30
O=C1c2ccccc2NC(c2ccc(Cl)cc2Cl)N1Cc1ccccc1 (stereo not drawn)	DRD3 antagonist -53
CN(Cc1cccs1)C(=O)C1CC(=O)N(Cc2ccccc2)C1 (stereo not drawn)	D1 antag -54.0
CCOc1ccc(N2CC(c3nc4ccccc4n3CCOc3ccccc3OC)CC2=O)cc1 (stereo not drawn)	none (no result: DRD3 antagonist)
Cc1c(/C(O)=C2\C(=O)C(=O)N(CCCN(C)C)C2c2ccco2)cnn1-c1ccccc1 (stereo not drawn)	none (no result: D1 potentiator, D1 antag, D1 ag)
COc1ccc(S(=O)(=O)N2CCC(C(=O)NCc3ccccn3)CC2)cc1Cl	none
COc1ccccc1N1CCN(C(=O)c2ccc(CN3CCc4ccccc4C3)cc2)CC1	DRD3 antagonist -67.3
CCc1ccc2nc(N(CCCN(C)C)C(=O)c3ccc(S(=O)(=O)N4CCCC4)cc3)sc2c1	none
O=C(/C=C/c1ccc2c(c1)OCO2)NCCSCc1c(Cl)cccc1Cl	DRD3 antagonist inconclusive, D1 antag -32.1, D1 ag 42.2
COc1cccc(NC(=O)Cn2c(=O)n(CCCCC(=O)NCCc3ccccc3)c(=O)c3ccccc32)c1	D1 antag -44 (no result: DRD3 antagonist)
NS(=O)(=O)c1ccc(CCNC(=O)CCCn2ncn3c(cc4occc43)c2=O)cc1	none
O=C(NNC(=S)NC(=O)c1ccco1)c1ccc(F)cc1	none
c1ccc(CSc2nccc(-c3ccco3)n2)cc1	none (no result: D1 potentiator, D1 antag, D1 ag)
O=S(=O)(NCC(c1ccco1)N1CCN(c2ccccc2)CC1)c1ccc(F)cc1 (stereo not drawn)	D1 antag -30
N#CC(C#N)=C1C=CC=CN1/C(=C\c1ccccc1Cl)C(=O)c1ccccc1	DRD3 antagonist -104, D1 antag -50
O=C1Nc2ccccc2/C1=N/c1sc2c(c1C(=O)NCCc1ccccc1)CCCC2	DRD3 antagonist -90
CC(C)OC(=O)CSc1nnc(-c2ccncc2)n1N	none
COc1ccc(C(=O)NCCn2cc(SCc3cccc(F)c3)c3ccccc32)cc1OC	none (no result: DRD3 antagonist)
OC1CCCN(CC(O)COc2ccc(-c3ccccc3)cc2)C1 (stereo not drawn)	D1 ag 30.4
Cc1ccc(C2CC(C(F)(F)F)n3nc(C(=O)NCc4c(C)nn(C)c4C)c(Cl)c3N2)cc1 (stereo not drawn)	DRD3 agonist 34
CCOC(=O)c1c(-c2ccc(OC)cc2)csc1NC(=O)CCN1C(=O)c2ccccc2C1=O	none
COc1ccccc1OCCNC(=O)C1CCCCC1	D1 ag 34
COc1ccccc1OCC(=O)N(Cc1nc(-c2ccc(Cl)cc2)no1)C(C)C	D1 antag -35.3
CCCOc1ccc(-c2c(C(=O)N/N=C/c3ccc(C)cc3)nnn2-c2nonc2N)cc1	none
COC(=O)C1(C)CN(S(=O)(=O)c2ccc(C)cc2)c2cc(OC)ccc2C1=O (stereo not drawn)	none
COCCNC(=O)/C(C#N)=C/c1cc(C(C)C)c(OC)cc1C	DRD3 antagonist -77
CCOc1ccc(N(C(C)C(=O)NN=C2CCCCCCC2)S(C)(=O)=O)cc1 (stereo not drawn)	D1 antag -33
COc1ccc(CCn2c(C3CCCCC3)nc3c(c(=O)c4ccccc4n3C)c2=O)cc1	D1 antag -39.3, D1 ag 126.5
Cn1cnnc1SCC(=O)Nc1ccc(C#N)cc1	D1 antag -36.5 (no result: DRD3 antagonist)

Screening results from PubChem BioAssay.
